# Unmarked numbers belong to inactive results. Records with an inconclusive call do not appear. Active and inactive are the calls of the source. Unless noted, calls come from the whole dose curve; as a rule, active = well fitted curve in either direction with a large enough effect (not every such curve was filed as active); inconclusive = small, poorly fitted or top-dose-only effect, or another doubt; inactive = flat fitted curve, though single readings scatter.
# Key:
# [1] = AP1 Signaling Pathway (AID 357); details: ME-180 AP-1-bla reporter, EGF-induced, beta-lactamase ratio, 5 h; at 17.2 µM (top of the series) unless noted; note: % is set by controls: 0 for no effect and ±100 for the full control effect
# Outline: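 AP-1-bla ME-180 cells with beta-lactamase reporter under AP-1 response element, stimulated with EC50 EGF; compounds titrated, 5 hours at 37 degrees Celsius. CCF4 read at 460/530 nm ratio; positive and negative modulators judged by AC50.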
# [2] = NFAT Signaling Pathway (AID 444); details: Jurkat NFAT-bla M1, carbachol, beta-lactamase ratio, 5 h; at 17.2 µM (top of the series) unless noted;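 note: carbachol stimulus at about its EC50 of 1 µM final; % is set by controls: 0 for no effect and ±100 for the full control effect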
# Outline: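 Read-out: CCF4 FRET ratio (460 nm/530 nm) after 1 h RT dye loading, used for %activity and AC50 from titration series. Cells: Jurkat NFAT-β-lactamase/M1 line, treated with compound plus 1 uM carbachol for 5 h, 37 °C.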
# [3] = Stat Signaling Pathway (AID 446); details: ME-180 SIE beta-lactamase reporter, IL-6 stimulated, 5 h; at 17.2 µM (top of the series) unless noted;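 note: ME-180 cervical cancer cells given 40 pM IL-6 alongside compound; SIE-controlled beta-lactamase reporter measured as 460/530 nm FRET emission ratio; % is set by controls: 0 for no effect and ±100 for the full control effect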
# Outline: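 IL-6/STAT signaling read in ME-180 cells via an SIE beta-lactamase reporter. Stimulus was 40 pM IL-6 (its AC50) for 5 hrs, so both activation and inhibition register.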
# [4] = biological target: Glucocorticoid receptor (Homo sapiens) (UniProt P04150); assay: GR-GFP Redistribution (AID 450;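 active = compounds whose dose series gives a full or clear partial fitted curve of increased nuclear translocation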; note: potency is the fitted concentration of half-maximal effect)
# [5] = qHTS Assay for Identification of Small Molecule Agonists for Hypoxia Response Element Signaling Pathway (AID 914; active = well fitted activation curve with a large enough effect in the signal ratio, with a control signal flat, not every such curve was filed as active; the % refers to the signal ratio; note: potency is the fitted concentration of half-maximal effect; for activation: % of control where 0% means no effect); details: ME-180 (cervical carcinoma) HRE-bla reporter, beta-lactamase ratio, CoCl2, 17 h; activation: stronger effect = higher value
# Outline: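 HRE-bla ME-180 cells, overnight plating in Opti-MEM with 0.5% dialyzed FBS; cpd titration + EC50 CoCl2, 17 h, 37 degrees Celsius; CCF4 2.5 h RT; 460/530 nm ratio; AC50.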
# [6] = biological target: Mitogen-activated protein kinase 10 (Mus musculus) (UniProt Q61831); assay: JNK3 AlphaScreen Assay (AID 530);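 note: kinase came from lysate of stimulated human HepG2 cells; signal reports phosphorylation of biotinylated GST-cJun 1-79 at Ser73 with 10 µM ATP; % is set by controls: 0 for no effect and ±100 for the full control effect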
# Outline: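 Room-temperature AlphaScreen kinase assay; pre-activated HepG2 lysate as JNK3 source, biotin-GST-cJun(1-79) substrate, 10 uM ATP, compound 15 min preincubation.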
# [7] = biological target: 3',5'-cyclic-AMP phosphodiesterase 4B (Homo sapiens) (UniProt Q07343); assay: qHTS Assay for Inhibitors of PDE-IV (AID 607; active = well fitted activation curve with a large enough effect in the main read-out, with a control signal flat, not every such curve was filed as active; note: % of control where 0% means no effect)
# Outline: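 Live HEK293 cells with a modified cyclic nucleotide-gated (CNG) channel report intracellular cAMP via membrane-potential dye fluorescence (ex 535/em 590 nm). Endogenous PDE-IV was targeted. Compounds were tested at up to 22.9 uM final; RO 20-1724 100 uM served as control.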
# Chain of Glucocorticoid receptor (Homo sapiens) (P04150 whole entry, looked up): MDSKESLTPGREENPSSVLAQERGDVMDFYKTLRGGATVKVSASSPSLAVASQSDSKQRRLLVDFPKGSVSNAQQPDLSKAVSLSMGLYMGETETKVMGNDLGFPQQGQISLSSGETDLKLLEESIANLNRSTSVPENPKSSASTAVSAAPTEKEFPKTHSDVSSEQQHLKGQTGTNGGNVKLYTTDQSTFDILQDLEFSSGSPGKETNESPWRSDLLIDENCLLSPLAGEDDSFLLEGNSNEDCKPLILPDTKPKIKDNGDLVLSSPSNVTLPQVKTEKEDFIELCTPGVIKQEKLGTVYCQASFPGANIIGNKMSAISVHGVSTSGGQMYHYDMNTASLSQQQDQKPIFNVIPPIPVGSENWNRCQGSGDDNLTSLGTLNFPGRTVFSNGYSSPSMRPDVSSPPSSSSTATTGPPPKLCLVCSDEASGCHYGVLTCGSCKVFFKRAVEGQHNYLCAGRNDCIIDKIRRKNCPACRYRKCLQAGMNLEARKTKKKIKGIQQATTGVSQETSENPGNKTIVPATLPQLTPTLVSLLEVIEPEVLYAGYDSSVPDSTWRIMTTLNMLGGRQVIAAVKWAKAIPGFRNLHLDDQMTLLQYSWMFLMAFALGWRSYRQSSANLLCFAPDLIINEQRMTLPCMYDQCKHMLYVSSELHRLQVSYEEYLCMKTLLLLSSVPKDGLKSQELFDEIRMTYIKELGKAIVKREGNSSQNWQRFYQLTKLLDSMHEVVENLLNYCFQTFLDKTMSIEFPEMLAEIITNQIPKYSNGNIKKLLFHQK
# Chain of 3',5'-cyclic-AMP phosphodiesterase 4B (Homo sapiens) (Q07343 whole entry, looked up): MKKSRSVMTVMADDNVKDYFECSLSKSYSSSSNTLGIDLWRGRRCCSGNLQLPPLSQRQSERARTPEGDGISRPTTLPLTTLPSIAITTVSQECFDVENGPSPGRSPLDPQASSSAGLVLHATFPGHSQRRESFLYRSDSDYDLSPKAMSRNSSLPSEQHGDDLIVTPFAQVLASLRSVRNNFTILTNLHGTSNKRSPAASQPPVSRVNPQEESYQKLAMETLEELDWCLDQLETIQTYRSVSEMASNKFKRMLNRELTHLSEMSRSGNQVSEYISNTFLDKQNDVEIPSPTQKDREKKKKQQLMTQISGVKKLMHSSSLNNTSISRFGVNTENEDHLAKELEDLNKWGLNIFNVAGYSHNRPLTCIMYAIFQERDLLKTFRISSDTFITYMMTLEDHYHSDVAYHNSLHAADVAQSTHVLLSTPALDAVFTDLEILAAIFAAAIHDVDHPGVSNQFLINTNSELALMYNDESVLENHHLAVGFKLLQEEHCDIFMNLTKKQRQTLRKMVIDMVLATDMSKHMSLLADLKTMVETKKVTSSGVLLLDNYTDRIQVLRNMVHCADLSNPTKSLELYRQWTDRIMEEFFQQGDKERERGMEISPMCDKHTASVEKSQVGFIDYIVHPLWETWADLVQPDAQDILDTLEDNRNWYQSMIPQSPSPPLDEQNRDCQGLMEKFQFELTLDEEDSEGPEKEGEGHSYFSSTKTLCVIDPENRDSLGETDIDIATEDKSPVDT
Compound,"activity change, negative = inhibition [1]","activity change, negative = inhibition [2]","activity, negative = inhibition [3]",Potency [4],activation [5],"activity change, negative = inhibition [6]",Potency [7],Potency [5]
CCSC(SCC)[C@H](O)[C@@H](O)[C@H](O)[C@H](O)CO,-0.356%,8.22%,10.1%,> 20.6 µM,9.48%,–,–,–
COCCCn1c(C)nc2c(c1=O)c1nc3ccccc3nc1n2CCc1ccccc1,-6.69%,-1.98%,-10%,> 20.6 µM,-19.8%,–,–,–
CCOc1ccc(Cn2c(O)cc(=O)[nH]c2=O)cc1,11.9%,2.3%,5.06%,> 20.6 µM,5.51%,–,–,–
CC(=O)N[C@H](Cc1c[nH]c2ccccc12)C(=O)O,3.17% [at 7.69 µM],4.78% [at 7.69 µM],14.4% [at 7.69 µM],> 46 µM,–,4.22% [at 11.4 µM],inactive,–
CCN(CC)CCNc1nc2c(c(=O)[nH]c(=O)n2C)n1CCOc1ccccc1,-3.03%,-7.16%,8.2%,> 20.6 µM,0.547%,–,–,–
CCOc1ccc(CSC(CC(=O)O)C(=O)O)cc1 (stereo unspecified),-0.441%,-5.85%,11.1%,> 20.6 µM,14.8%,–,–,–
C=C(C)CN(CC)CCC(=O)Nc1ccc(OC)cc1OC,-7.43%,3.18%,6.14%,> 20.6 µM,-8.71%,–,–,–
COC(=O)c1sc(NC(C)=O)c(C(=O)OC)c1C,2.69%,2.63%,1.36%,> 20.6 µM,21.1%,–,–,–
O=C(O)CC(NC(=O)COc1ccc(Cl)cc1Cl)C(=O)O (stereo unspecified),7.75%,6.45%,1.25%,> 20.6 µM,3.63%,–,–,–
Cc1cc(CC(=O)O)c(C)cc1CC(=O)O,11.9%,2.75%,2.12%,> 20.6 µM,5.91%,–,–,–
CCN(CC)CCNC(=O)c1ccccc1N,4.21%,-28.8%,6.63%,> 20.6 µM,10.3%,–,–,–
N#Cc1nc(COc2ccccc2)oc1N1CCCC1,-20.4%,4.75%,0.032%,> 20.6 µM,-0.614%,–,–,–
CSc1nc(C)c2c(c1C#N)CCCC2,-16.1%,-18.1%,16.1%,> 20.6 µM,-4.49%,–,–,–
Cc1cc(C)n(C(=O)CNC(=O)c2ccc3c(c2)OCCO3)n1,-0.109%,-6.13%,7.28%,> 20.6 µM,-10.8%,–,–,–
C=CCn1c(N)c(C(=O)OC(C)(C)C)c2nc3ccccc3nc21,-16.9%,3.64%,-6.1%,> 20.6 µM,–,–,–,10 µM (active)
COc1cc(-c2cc(C(F)(F)F)n3ncc(C(=O)O)c3n2)cc(OC)c1OC,3.69%,3.34%,1.42%,> 20.6 µM,13.9%,–,–,–
O=C(C1CCCCC1)N1CCCn2c1nc1ccccc12,8.92%,-19.9%,4.38%,> 20.6 µM,6.44%,–,–,–
Cc1cc(=O)oc(C)c1C(=O)Nc1cccc2nonc12,-1.38%,11.1%,-0.713%,> 20.6 µM,1.4%,–,–,–
O=C1C2ON(c3ccccc3)C(c3cccnc3)C2C(=O)N1c1ccc(Cl)c(Cl)c1 (stereo unspecified),-4.98%,16%,-9.39%,> 20.6 µM,2.42%,–,–,–
CC(C)COC(=O)CCNc1n[nH]c(=O)[nH]c1=O,12.9%,4.96%,1.49%,> 20.6 µM,-10.2%,–,–,–

# Reference: PubChem BioAssay (NCATS)
